Where “and” joins values, the source holds several entries; their conditions need not be identical. Equal entries are not always repeated. Records with an inconclusive call do not appear. A call without a number means that no potency is given here. Calls of active or inactive are those of the source. The call rests on the fitted dose curve.
test: qHTS assay to identify small molecule agonists of H2AX - cell viability counter screen (AID 1224847); details: CHO-K1 viability, CellTiter-Glo luminescence, 3 h; series mostly up to 70.9 µM; further: nearly all actives have a fitted effect of over 30% in size
Source text: National Center for Advancing Translational Sciences [NCATS]
NIH Chemical Genomics Center [NCGC]
U.S. Environmental Protection Agency [EPA]
National Institutes of Environmental Health Sciences [NIEHS]
National Toxicology Program [NTP]
U.S. Food and Drug Administration [FDA]
HTRF phospho-H2AX (Ser139) assay (Cisbio Bioassays, US) enables the quantitative detection of the histone variant H2AX when phosphorylated on serine 139. When double-stranded DNA breaks, either by ionizing radiation or endogenous physiological processes, H2AX becomes phosphorylated at Ser139. This phospho-Ser139 serves as a sensitive biomarker for the detection of such breaks, localizing the site of DNA repair. So, HTRF phospho-H2AX Ser139 is a pertinent assay to study genome stability, the cell cycle, DNA repair, and it serves as a biomarker for cancer, and to understand aging. Wild type CHO-K1 cells were used to identify the inducers of Phospho-H2AX Ser 139 from the Tox21 compound collections. Also cytotoxicity of the Tox21 10K compound library against the CHO-K1 cell line was tested by measuring the cell viability using CellTiter-Glo assay (Promega, Madison, WI).
Tox21 Assay Protocol Summary:
The CHO-K1 cells suspended in culture medium containing 10% FBS were dispensed at 1000 cells/ 3 ul/well in 1536-well white wall/solid bottom plates (Greiner Bio-One North America, NC) using a Multidrop Combi (Thermo Fisher Scientific Inc., Waltham, MA). After the assay plates were incubated at 37C overnight, 23 nl of compounds at 15 concentrations (from 5-48 columns) or positive control (from 1 to 4 columns) were transferred to the assay plates using a Pintool station (Wako, San Diego, CA) into each well resulting in a final DMSO concentration of 0.76%. After 3hr incubation at 37C, 3 uL/well CellTiter-Glo luminescent cell viability reagent (Promega Corporation, Madison, WI) was added using a Flying Reagent Dispenser (FRD) (Aurora Discovery, CA). After incubation at room temperature for 30 min, the luminescence intensity was read using a ViewLux plate reader (PerkinElmer, Waltham, MA).
Potency means the concentration at half of the fitted maximal effect.

| SMILES | Potency |
| --- | --- |
| CC(NN)c1ccccc1 (stereo not given) | inactive |
| COc1cc(/C=C/C(=O)O[C@H]2CC[C@]34C[C@]35CC[C@]3(C)[C@@H]([C@H](C)CCC=C(C)C)CC[C@@]3(C)[C@@H]5CC[C@H]4C2(C)C)ccc1O | inactive |
| CC(C)n1nc(-c2cc3cc(O)ccc3[nH]2)c2c(N)ncnc21 | inactive |
| CC(=O)S[C@@H]1CC2=CC(=O)CC[C@]2(C)[C@H]2CC[C@@]3(C)[C@@H](CC[C@@]34CCC(=O)O4)[C@H]12 | inactive |
| Nc1c(Cl)cc(Cl)cc1Cl | inactive |
| CCCCCCCCCCCCCCCCCC[N+](C)(C)Cc1ccccc1 | 45.4 µM (active) |
| CCCC1O[C@@H]2C[C@H]3[C@@H]4CCC5=CC(=O)C=C[C@]5(C)[C@H]4[C@@H](O)C[C@]3(C)[C@]2(C(=O)CO)O1 (stereo not given in full) | inactive |
| NC(=O)CC[C@@H]1NC(=O)[C@H](Cc2ccccc2)NC(=O)[C@H](Cc2ccc(O)cc2)NC(=O)CCSSC[C@@H](C(=O)N2CCC[C@H]2C(=O)N[C@@H](CCCN=C(N)N)C(=O)NCC(N)=O)NC(=O)[C@H](CC(N)=O)NC1=O | inactive |
| Cc1cccc2c1cc1ccc3cccc4ccc2c1c34 | inactive |
| COc1cccc(N)c1 | inactive |
| O=C1C=CC(=O)N1c1ccc(Cc2ccc(N3C(=O)C=CC3=O)cc2)cc1 | 50.5 µM (active) |
| CCC(CN)=C(c1ccccc1)c1ccccc1 | inactive |
| CCCCN1CCCC[C@H]1C(=O)Nc1c(C)cccc1C | inactive |
| Cc1cc(=O)oc2cc(N(C)C)ccc12 | inactive |
| CSc1ccc(C(=O)c2[nH]c(=O)[nH]c2C)cc1 | inactive |
| CCCCCOC(=O)CCCC | inactive |
| CC1=C(/C=C/C(C)=C/C=C/C(C)=C/C=O)C(C)(C)CCC1 | 39.9 µM (active) |
| c1ccc(CSCc2ccccc2)cc1 | inactive |
| O=C(O)c1cc(O)c2c(c1)C(=O)c1cccc(O)c1C2=O | inactive |
| CC(C)(C)C(=O)OCOC(=O)[C@@H]1N2C(=O)[C@@H](NC(=O)[C@H](N)c3ccccc3)[C@H]2SC1(C)C | inactive |

| SMILES | Potency |
| --- | --- |
| C[C@@H](NCCCc1cccc(C(F)(F)F)c1)c1cccc2ccccc12 | 49.2 µM (active) |
| Oc1ccc(Cl)cc1Sc1cc(Cl)ccc1O | 35.7 µM (active) |
| CCCCCCCCNC(C)C(O)c1ccc(SC(C)C)cc1 (stereo not given) | 43.8 µM (active) |
| CC(C)(C)NC(=O)[C@@H]1C[C@@H]2CCCC[C@@H]2CN1C[C@@H](O)[C@H](Cc1ccccc1)NC(=O)[C@H](CC(N)=O)NC(=O)c1ccc2ccccc2n1 | 51.2 µM (active) |
| CCCCCCCC[P+](CCCCCCCC)(CCCCCCCC)CCCCCCCC | 7.95 µM (active) |
| O=c1cccccc1O | inactive |
| Cc1[nH]cnc1C[C@H]1CCc2c(C)c3ccccc3n2C1=O | 87.6 µM (active) |
| O=[N+]([O-])c1cc(Cl)c(Cl)c(Cl)c1Cl | inactive |
| [Cl][Bi]([Cl])([c]1ccccc1)([c]1ccccc1)[c]1ccccc1 | 35.5 µM (active) |
| NC(=O)NS(=O)(=O)c1ccc(N)cc1 | inactive |
| CCCCc1oc2ccc(NS(C)(=O)=O)cc2c1C(=O)c1ccc(OCCCN(CCCC)CCCC)cc1 | 43.8 µM (active) |
| CCCCCCOC(=O)c1ccc(O)cc1 | 89.9 µM (active) and 101 µM (active) |
| CCCCCCCCOc1ccccc1C(=O)Nc1ccc(C(=O)OCC[N+](C)(CC)CC)cc1 | 24.7 µM (active) |
| OCCCCCCCCCCCCBr | 102 µM (active) |
| CC[C@@]1(O)C(=O)OCc2c1cc1n(c2=O)Cc2cc3c(CN(C)C)c(O)ccc3nc2-1 | inactive |
| COc1ccc(CN2CCN(C(c3ccc(F)cc3)c3ccc(F)cc3)CC2)c(OC)c1OC | 49.2 µM (active) |
| CN(C)[C@@H]1C(=O)C(C(N)=O)=C(O)[C@@]2(O)C(=O)C3=C(O)c4c(O)ccc(Cl)c4[C@@H](O)[C@H]3C[C@@H]12 | inactive |
| CC(C)(C)C(=O)OCOC(=O)C1N2C(=O)CC2S(=O)(=O)C1(C)C (stereo not given) | inactive |
| Cc1cc(O)c(C(C)(C)C)cc1Sc1cc(C(C)(C)C)c(O)cc1C | 17.9 µM (active) |
| CCCCCCCC/C=C/CCCCCCCC1=NCCN1CCO | 101 µM (active) |
